# Data as given in ChEMBL document CHEMBL1961873, “Compounds: GSK PKIS; Assays: Nanosyn kinase panel” (2012).
# Assays:
# [1] = biological target: Ribosomal protein S6 kinase alpha-3 (Homo sapiens) (UniProt P51812); details: at 0.1 µM
# [2] = biological target: Ribosomal protein S6 kinase alpha-3 (Homo sapiens) (UniProt P51812); details: at 1 µM
# [3] = biological target: Ribosomal protein S6 kinase alpha-2 (Homo sapiens) (UniProt Q15349); details: at 0.1 µM
# [4] = biological target: Ribosomal protein S6 kinase alpha-2 (Homo sapiens) (UniProt Q15349); details: at 1 µM
# [5] = biological target: Ribosomal protein S6 kinase alpha-6 (Homo sapiens) (UniProt Q9UK32); details: at 0.1 µM
# [6] = biological target: Ribosomal protein S6 kinase alpha-6 (Homo sapiens) (UniProt Q9UK32); details: at 1 µM
# [7] = biological target: Serine/threonine-protein kinase Sgk1 (Homo sapiens) (UniProt O00141); details: at 0.1 µM
# [8] = biological target: Serine/threonine-protein kinase Sgk1 (Homo sapiens) (UniProt O00141); details: at 1 µM
# [9] = biological target: Serine/threonine-protein kinase Sgk2 (Homo sapiens) (UniProt Q9HBY8); details: at 0.1 µM
# [10] = biological target: Serine/threonine-protein kinase Sgk2 (Homo sapiens) (UniProt Q9HBY8); details: at 1 µM
# [11] = biological target: Serine/threonine-protein kinase Sgk3 (Homo sapiens) (UniProt Q96BR1); details: at 0.1 µM
# Serine/threonine-protein kinase Sgk3 (Homo sapiens), sequence (Q96BR1 whole entry): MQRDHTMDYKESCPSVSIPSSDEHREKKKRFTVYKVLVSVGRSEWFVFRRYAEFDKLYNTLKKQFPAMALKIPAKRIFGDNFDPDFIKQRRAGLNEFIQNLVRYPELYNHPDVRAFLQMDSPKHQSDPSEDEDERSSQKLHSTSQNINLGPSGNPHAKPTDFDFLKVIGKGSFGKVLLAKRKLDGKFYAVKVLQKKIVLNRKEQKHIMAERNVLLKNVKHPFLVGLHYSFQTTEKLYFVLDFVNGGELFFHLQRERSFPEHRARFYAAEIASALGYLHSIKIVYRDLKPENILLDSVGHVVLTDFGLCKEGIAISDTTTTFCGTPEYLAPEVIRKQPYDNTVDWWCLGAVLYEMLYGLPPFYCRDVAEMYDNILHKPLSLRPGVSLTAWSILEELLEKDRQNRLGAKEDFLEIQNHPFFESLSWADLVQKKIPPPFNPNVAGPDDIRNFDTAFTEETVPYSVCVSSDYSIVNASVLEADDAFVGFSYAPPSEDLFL
# [12] = biological target: Serine/threonine-protein kinase Sgk3 (Homo sapiens) (UniProt Q96BR1); details: at 1 µM
# [13] = biological target: 5'-AMP-activated protein kinase catalytic subunit alpha-1 (Homo sapiens) (UniProt Q13131); details: at 0.1 µM
# 5'-AMP-activated protein kinase catalytic subunit alpha-1 (Homo sapiens), sequence (Q13131 whole entry, looked up): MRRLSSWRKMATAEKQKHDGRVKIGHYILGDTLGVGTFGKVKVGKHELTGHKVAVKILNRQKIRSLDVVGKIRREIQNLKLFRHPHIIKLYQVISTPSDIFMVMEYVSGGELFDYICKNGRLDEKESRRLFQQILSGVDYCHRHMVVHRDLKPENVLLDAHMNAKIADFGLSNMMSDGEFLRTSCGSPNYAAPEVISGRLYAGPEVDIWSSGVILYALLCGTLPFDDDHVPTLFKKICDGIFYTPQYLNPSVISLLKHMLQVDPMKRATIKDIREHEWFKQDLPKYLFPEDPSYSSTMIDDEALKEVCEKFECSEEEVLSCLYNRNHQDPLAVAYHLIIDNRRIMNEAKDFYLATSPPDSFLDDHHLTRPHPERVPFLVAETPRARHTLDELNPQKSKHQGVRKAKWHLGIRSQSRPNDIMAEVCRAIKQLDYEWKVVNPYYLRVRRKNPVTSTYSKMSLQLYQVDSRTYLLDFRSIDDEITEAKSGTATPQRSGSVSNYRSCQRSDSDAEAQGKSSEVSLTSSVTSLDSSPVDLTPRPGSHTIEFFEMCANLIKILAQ
# [14] = biological target: 5'-AMP-activated protein kinase catalytic subunit alpha-1 (Homo sapiens) (UniProt Q13131); details: at 1 µM
# [15] = biological target: 5'-AMP-activated protein kinase catalytic subunit alpha-2 (Homo sapiens) (UniProt P54646); details: at 0.1 µM
# 5'-AMP-activated protein kinase catalytic subunit alpha-2 (Homo sapiens), sequence (P54646 whole entry, looked up): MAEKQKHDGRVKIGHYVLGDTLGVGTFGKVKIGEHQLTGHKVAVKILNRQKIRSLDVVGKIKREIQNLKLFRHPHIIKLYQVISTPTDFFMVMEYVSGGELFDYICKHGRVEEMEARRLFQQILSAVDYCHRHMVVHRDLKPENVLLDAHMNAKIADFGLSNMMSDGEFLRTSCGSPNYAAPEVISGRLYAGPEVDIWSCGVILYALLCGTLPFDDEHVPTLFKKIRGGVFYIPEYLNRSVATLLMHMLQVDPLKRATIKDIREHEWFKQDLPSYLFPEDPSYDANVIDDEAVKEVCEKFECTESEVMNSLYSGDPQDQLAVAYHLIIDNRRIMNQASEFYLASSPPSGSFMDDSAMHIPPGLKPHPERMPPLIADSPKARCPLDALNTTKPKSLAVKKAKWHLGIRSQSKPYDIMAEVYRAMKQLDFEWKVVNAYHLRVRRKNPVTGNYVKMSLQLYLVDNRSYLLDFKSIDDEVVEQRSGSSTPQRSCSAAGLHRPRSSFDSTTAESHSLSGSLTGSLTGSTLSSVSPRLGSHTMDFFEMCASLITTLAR
# [16] = biological target: 5'-AMP-activated protein kinase catalytic subunit alpha-2 (Homo sapiens) (UniProt P54646); details: at 1 µM
# [17] = biological target: NUAK family SNF1-like kinase 1 (Homo sapiens) (UniProt O60285); details: at 0.1 µM
# [18] = biological target: NUAK family SNF1-like kinase 1 (Homo sapiens) (UniProt O60285); details: at 1 µM
# [19] = biological target: Serine/threonine-protein kinase BRSK1 (Homo sapiens) (UniProt Q8TDC3); details: at 0.1 µM
# [20] = biological target: Serine/threonine-protein kinase BRSK1 (Homo sapiens) (UniProt Q8TDC3); details: at 1 µM
# [21] = biological target: Serine/threonine-protein kinase BRSK2 (Homo sapiens) (UniProt Q8IWQ3); details: at 0.1 µM
# [22] = biological target: Serine/threonine-protein kinase BRSK2 (Homo sapiens) (UniProt Q8IWQ3); details: at 1 µM
# [23] = biological target: Calcium/calmodulin-dependent protein kinase type 1D (Homo sapiens) (UniProt Q8IU85); details: at 0.1 µM
# [24] = biological target: Calcium/calmodulin-dependent protein kinase type 1D (Homo sapiens) (UniProt Q8IU85); details: at 1 µM
# [25] = biological target: Calcium/calmodulin-dependent protein kinase type II subunit alpha (Homo sapiens) (UniProt Q9UQM7); details: at 0.1 µM
# Calcium/calmodulin-dependent protein kinase type II subunit alpha (Homo sapiens), sequence (Q9UQM7 whole entry): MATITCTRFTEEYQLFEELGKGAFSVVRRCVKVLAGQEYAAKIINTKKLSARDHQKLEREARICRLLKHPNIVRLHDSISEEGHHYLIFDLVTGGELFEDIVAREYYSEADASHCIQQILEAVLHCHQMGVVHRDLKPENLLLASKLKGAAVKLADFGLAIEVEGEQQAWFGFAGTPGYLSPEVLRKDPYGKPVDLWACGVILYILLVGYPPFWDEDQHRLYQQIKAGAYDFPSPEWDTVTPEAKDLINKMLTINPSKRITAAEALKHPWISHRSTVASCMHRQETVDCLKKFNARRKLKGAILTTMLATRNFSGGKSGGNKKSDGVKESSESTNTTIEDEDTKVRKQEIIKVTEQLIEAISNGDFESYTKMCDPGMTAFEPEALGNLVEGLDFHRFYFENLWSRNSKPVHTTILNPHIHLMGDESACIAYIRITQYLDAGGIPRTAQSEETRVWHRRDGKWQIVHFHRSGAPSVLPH
# [26] = biological target: Calcium/calmodulin-dependent protein kinase type II subunit alpha (Homo sapiens) (UniProt Q9UQM7); details: at 1 µM
# [27] = biological target: Calcium/calmodulin-dependent protein kinase type II subunit delta (Homo sapiens) (UniProt Q13557); details: at 0.1 µM
# [28] = biological target: Calcium/calmodulin-dependent protein kinase type II subunit delta (Homo sapiens) (UniProt Q13557); details: at 1 µM
# [29] = biological target: Calcium/calmodulin-dependent protein kinase type IV (Homo sapiens) (UniProt Q16566); details: at 0.1 µM
# Calcium/calmodulin-dependent protein kinase type IV (Homo sapiens), sequence (Q16566 whole entry): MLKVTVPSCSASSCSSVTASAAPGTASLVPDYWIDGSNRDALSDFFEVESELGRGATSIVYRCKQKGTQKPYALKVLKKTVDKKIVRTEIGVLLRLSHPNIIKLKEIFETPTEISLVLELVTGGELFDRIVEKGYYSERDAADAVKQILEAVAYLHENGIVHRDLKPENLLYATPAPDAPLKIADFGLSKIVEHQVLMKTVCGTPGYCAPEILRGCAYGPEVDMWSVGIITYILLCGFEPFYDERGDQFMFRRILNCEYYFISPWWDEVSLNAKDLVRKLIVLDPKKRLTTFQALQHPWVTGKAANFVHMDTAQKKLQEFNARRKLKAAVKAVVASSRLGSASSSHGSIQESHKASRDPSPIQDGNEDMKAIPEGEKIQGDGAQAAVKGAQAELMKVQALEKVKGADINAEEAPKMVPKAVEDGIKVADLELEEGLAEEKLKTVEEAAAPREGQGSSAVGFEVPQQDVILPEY
# [30] = biological target: Calcium/calmodulin-dependent protein kinase type IV (Homo sapiens) (UniProt Q16566); details: at 1 µM
# [31] = biological target: Serine/threonine-protein kinase Chk1 (Homo sapiens) (UniProt O14757); details: at 0.1 µM
# [32] = biological target: Serine/threonine-protein kinase Chk1 (Homo sapiens) (UniProt O14757); details: at 1 µM
# [33] = biological target: Serine/threonine-protein kinase Chk2 (Homo sapiens) (UniProt O96017); details: at 0.1 µM
# [34] = biological target: Serine/threonine-protein kinase Chk2 (Homo sapiens) (UniProt O96017); details: at 1 µM
# [35] = biological target: Death-associated protein kinase 1 (Homo sapiens) (UniProt P53355); details: at 0.1 µM
# [36] = biological target: Death-associated protein kinase 1 (Homo sapiens) (UniProt P53355); details: at 1 µM
# [37] = biological target: Serine/threonine-protein kinase DCLK2 (Homo sapiens) (UniProt Q8N568); details: at 0.1 µM
# [38] = biological target: Serine/threonine-protein kinase DCLK2 (Homo sapiens) (UniProt Q8N568); details: at 1 µM
# [39] = biological target: MAP kinase-activated protein kinase 2 (Homo sapiens) (UniProt P49137); details: at 0.1 µM
# MAP kinase-activated protein kinase 2 (Homo sapiens), sequence (P49137 whole entry, looked up): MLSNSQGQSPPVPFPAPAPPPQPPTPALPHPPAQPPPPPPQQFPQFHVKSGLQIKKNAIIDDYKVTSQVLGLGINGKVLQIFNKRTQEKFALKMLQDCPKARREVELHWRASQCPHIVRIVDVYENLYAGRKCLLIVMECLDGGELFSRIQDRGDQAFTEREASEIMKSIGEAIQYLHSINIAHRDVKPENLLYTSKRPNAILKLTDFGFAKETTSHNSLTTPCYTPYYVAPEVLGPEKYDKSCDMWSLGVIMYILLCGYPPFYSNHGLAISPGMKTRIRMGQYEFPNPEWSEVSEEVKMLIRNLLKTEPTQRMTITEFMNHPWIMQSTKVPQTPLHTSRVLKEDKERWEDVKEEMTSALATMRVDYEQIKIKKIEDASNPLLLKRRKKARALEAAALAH
# [40] = biological target: MAP kinase-activated protein kinase 2 (Homo sapiens) (UniProt P49137); details: at 1 µM
# [41] = biological target: MAP kinase-activated protein kinase 3 (Homo sapiens) (UniProt Q16644); details: at 0.1 µM
# [42] = biological target: MAP kinase-activated protein kinase 3 (Homo sapiens) (UniProt Q16644); details: at 1 µM
# [43] = biological target: Serine/threonine-protein kinase MARK1 (Homo sapiens) (UniProt Q9P0L2); details: at 0.1 µM
# [44] = biological target: Serine/threonine-protein kinase MARK1 (Homo sapiens) (UniProt Q9P0L2); details: at 1 µM
# [45] = biological target: MAP/microtubule affinity-regulating kinase 3 (Homo sapiens) (UniProt P27448); details: at 0.1 µM
# [46] = biological target: MAP/microtubule affinity-regulating kinase 3 (Homo sapiens) (UniProt P27448); details: at 1 µM
# [47] = biological target: MAP/microtubule affinity-regulating kinase 4 (Homo sapiens) (UniProt Q96L34); details: at 0.1 µM
# MAP/microtubule affinity-regulating kinase 4 (Homo sapiens), sequence (Q96L34 whole entry): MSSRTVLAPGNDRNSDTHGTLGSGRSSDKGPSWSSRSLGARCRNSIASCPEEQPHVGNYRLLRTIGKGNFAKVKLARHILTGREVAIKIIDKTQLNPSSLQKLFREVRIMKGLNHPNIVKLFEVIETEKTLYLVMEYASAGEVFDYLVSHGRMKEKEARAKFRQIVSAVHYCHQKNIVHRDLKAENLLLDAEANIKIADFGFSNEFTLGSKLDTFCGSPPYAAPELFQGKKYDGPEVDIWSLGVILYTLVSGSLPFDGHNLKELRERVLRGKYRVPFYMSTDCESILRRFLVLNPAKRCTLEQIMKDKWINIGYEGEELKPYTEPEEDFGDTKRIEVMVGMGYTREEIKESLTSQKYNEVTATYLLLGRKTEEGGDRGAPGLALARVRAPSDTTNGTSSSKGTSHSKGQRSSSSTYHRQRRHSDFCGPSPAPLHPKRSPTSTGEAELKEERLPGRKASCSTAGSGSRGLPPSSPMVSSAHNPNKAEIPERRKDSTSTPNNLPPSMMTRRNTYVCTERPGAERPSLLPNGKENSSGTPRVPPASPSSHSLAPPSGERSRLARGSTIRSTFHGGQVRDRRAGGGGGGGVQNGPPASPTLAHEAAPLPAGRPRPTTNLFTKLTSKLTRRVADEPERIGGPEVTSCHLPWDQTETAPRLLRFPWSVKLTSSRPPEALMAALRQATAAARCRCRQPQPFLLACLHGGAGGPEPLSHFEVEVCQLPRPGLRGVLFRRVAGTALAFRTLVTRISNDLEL
# [48] = biological target: MAP/microtubule affinity-regulating kinase 4 (Homo sapiens) (UniProt Q96L34); details: at 1 µM
# [49] = biological target: Maternal embryonic leucine zipper kinase (Homo sapiens) (UniProt Q14680); details: at 0.1 µM
# Maternal embryonic leucine zipper kinase (Homo sapiens), sequence (Q14680 whole entry, looked up): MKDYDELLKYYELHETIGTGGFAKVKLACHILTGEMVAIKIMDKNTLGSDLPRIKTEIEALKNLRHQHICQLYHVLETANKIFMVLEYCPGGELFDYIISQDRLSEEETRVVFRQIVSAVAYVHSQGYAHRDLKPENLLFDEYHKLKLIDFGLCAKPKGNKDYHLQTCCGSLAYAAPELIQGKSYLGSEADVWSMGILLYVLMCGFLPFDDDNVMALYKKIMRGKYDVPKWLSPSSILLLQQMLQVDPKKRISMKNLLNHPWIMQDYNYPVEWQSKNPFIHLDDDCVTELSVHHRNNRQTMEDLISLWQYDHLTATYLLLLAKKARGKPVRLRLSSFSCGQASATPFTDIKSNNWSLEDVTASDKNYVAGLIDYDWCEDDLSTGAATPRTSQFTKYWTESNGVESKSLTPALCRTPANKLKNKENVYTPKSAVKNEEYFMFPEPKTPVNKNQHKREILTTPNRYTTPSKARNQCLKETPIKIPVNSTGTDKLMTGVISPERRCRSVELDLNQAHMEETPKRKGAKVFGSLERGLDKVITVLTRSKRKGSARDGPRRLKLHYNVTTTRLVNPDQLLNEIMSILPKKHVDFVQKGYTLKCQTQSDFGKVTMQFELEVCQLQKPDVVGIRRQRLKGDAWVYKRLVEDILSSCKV
# [50] = biological target: Maternal embryonic leucine zipper kinase (Homo sapiens) (UniProt Q14680); details: at 1 µM
# [51] = biological target: MAP kinase-interacting serine/threonine-protein kinase 1 (Homo sapiens) (UniProt Q9BUB5); details: at 0.1 µM
# [52] = biological target: MAP kinase-interacting serine/threonine-protein kinase 1 (Homo sapiens) (UniProt Q9BUB5); details: at 1 µM
# [53] = biological target: MAP kinase-interacting serine/threonine-protein kinase 2 (Homo sapiens) (UniProt Q9HBH9); details: at 0.1 µM
# MAP kinase-interacting serine/threonine-protein kinase 2 (Homo sapiens), sequence (Q9HBH9 whole entry, looked up): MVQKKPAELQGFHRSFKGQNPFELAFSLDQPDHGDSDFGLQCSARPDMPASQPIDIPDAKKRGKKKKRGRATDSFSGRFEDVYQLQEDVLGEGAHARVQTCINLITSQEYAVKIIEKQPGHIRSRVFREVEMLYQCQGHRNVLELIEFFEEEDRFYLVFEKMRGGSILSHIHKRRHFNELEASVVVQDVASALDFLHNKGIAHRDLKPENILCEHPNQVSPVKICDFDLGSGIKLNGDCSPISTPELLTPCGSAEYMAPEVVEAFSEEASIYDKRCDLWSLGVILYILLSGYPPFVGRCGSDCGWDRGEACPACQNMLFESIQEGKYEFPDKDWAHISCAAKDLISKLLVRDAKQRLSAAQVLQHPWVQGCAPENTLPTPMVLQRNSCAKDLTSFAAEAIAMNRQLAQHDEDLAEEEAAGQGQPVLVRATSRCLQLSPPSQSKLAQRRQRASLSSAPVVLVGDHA
# [54] = biological target: MAP kinase-interacting serine/threonine-protein kinase 2 (Homo sapiens) (UniProt Q9HBH9); details: at 1 µM
# [55] = biological target: Serine/threonine-protein kinase MARK2 (Homo sapiens) (UniProt Q7KZI7); details: at 0.1 µM
# [56] = biological target: Serine/threonine-protein kinase MARK2 (Homo sapiens) (UniProt Q7KZI7); details: at 1 µM
structure (smiles),measurement,setting,value
CNC(=O)Oc1cc(C)c(/C=C/c2cncc(C(=O)NC)c2)c(C)c1,inhibition,[1],1.05%
same,inhibition,[2],3.39%
same,inhibition,[3],1.4%
same,inhibition,[4],3.44%
same,inhibition,[5],1.15%
same,inhibition,[6],2.66%
same,inhibition,[7],3.01%
same,inhibition,[8],0.19%
same,inhibition,[9],1.73%
same,inhibition,[10],0.22%
same,inhibition,[11],1.34%
same,inhibition,[12],0.65%
same,inhibition,[13],2.14%
same,inhibition,[14],0.11%
same,inhibition,[15],-0.38%
same,inhibition,[16],2.44%
same,inhibition,[17],-1.06%
same,inhibition,[18],4.07%
same,inhibition,[19],2.89%
same,inhibition,[20],12%
same,inhibition,[21],1.79%
same,inhibition,[22],7.68%
same,inhibition,[23],0.95%
same,inhibition,[24],2.36%
same,inhibition,[25],3.17%
same,inhibition,[26],4.72%
same,inhibition,[27],4.03%
same,inhibition,[28],5.12%
same,inhibition,[29],1.23%
same,inhibition,[30],0.1%
same,inhibition,[31],-2.68%
same,inhibition,[32],-3.25%
same,inhibition,[33],-3.08%
same,inhibition,[34],0.64%
same,inhibition,[35],-4.67%
same,inhibition,[36],-3.09%
same,inhibition,[37],1.08%
same,inhibition,[38],-1.11%
same,inhibition,[39],-2.03%
same,inhibition,[40],-2.01%
same,inhibition,[41],-3.36%
same,inhibition,[42],-4.16%
same,inhibition,[43],1.32%
same,inhibition,[44],0.49%
same,inhibition,[45],3.32%
same,inhibition,[46],5.19%
same,inhibition,[47],0.21%
same,inhibition,[48],0.46%
same,inhibition,[49],1.41%
same,inhibition,[50],3.48%
same,inhibition,[51],5.31%
same,inhibition,[52],30.7%
same,inhibition,[53],3.17%
same,inhibition,[54],25.1%
same,inhibition,[55],-0.87%
same,inhibition,[56],0.31%
